Reference: PubChem BioAssay (NCATS)
Inconclusive results are not listed. Activity calls are given as the source filed them. Unless noted, calls follow the shape of the dose curve; as a rule, active = well fitted curve in the direction sought with a large enough effect; inconclusive = small, poorly fitted or top-dose-only effect, or another doubt; inactive = no such curve, though single readings can be large; an effect the other way counts as inactive or inconclusive.

Key:
[1] = High Content Imaging Cell-Based qHTS for Inhibitors of the mTORC1 Signaling Pathway in MEF Cells (AID 2667);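 also: Tsc2-/- p53-/- MEFs stably re-expressing wild-type Tsc2 exposed 24 h; series mostly up to about 38 µM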
Outline: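 Read-out is the share of phospho-rpS6-positive cells per well, from Hoechst-normalized Alexa-488 Ser235/236 staining imaged on IN Cell. Cells: WT Tsc2-expressing Tsc2-/-, p53-/- MEFs exposed to compound for 24 hrs.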

[2] = Cytometry Cell-Based qHTS for Inhibitors of the mTORC1 Signaling Pathway in MEF cells (AID 2668);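 also: Tsc2-/- p53-/- mouse embryonic fibroblasts stably re-expressing wild-type Tsc2; percent cells positive for phospho-rpS6 Ser235/236 relative to propidium iodide stain; series mostly up to about 38 µM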
Outline: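 Phospho-rpS6 (Ser235/236) immunofluorescence over PI signal, scored as % positive cells using thresholds from 7.5 nM rapamycin and DMSO wells, after 24 h compound exposure of WT-Tsc2-rescued Tsc2-/-, p53-/- MEFs. PI cell count recorded for viability.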

[3] = Validation screen for small molecules that induce DNA re-replication in MCF 10A normal breast cells (AID 463097); also: nearly all actives have a fitted effect of over 60% in size
Outline: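 Read-out is Hoechst total nuclear intensity by fluorescence scanning imager, flagging increased high-DNA-content nuclei. Compounds were incubated with MCF 10A cells for 48 hr (37 C, 5% CO2) before 40 min staining.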

[4] = biological target: Ubiquitin carboxyl-terminal hydrolase 2 (Homo sapiens) (UniProt O75604); test: qHTS Validation Assay for Inhibitors of Ubiquitin-specific Protease USP2a Using CHOP2 as the Reporter (AID 463106); also: potency is read from the fitted curve at half-maximal effect
Outline: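 Fluorescence read-out at Ex 485nm/Em 531nm after 60min RT, following addition of 25nM Ub-CHOP2 plus 25nM reporter substrate to USP2 core (10nM) pretreated 30min with compound. Data normalized to NEM full inhibition; concentration-response curves fitted.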

[5] = biological target: DNA polymerase III PolC-type (Bacillus subtilis (strain 168)) (UniProt P13267); test: qHTS Validation Assay for the Inhibitors of DNA Replication in Gram-Positive Bacteria (AID 485295); also: potency is read from the fitted curve at half-maximal effect
Outline: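 Double-stranded DNA product detected by PicoGreen fluorescence after EDTA quench. Compound incubated with B. subtilis holoenzyme (PolC, beta subunit, SSB, primase) before substrate addition; primed replication of M13Gori with dNTPs and NTPs at room temperature; DMSO defines 0% inhibition.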

[6] = biological target: Tumor susceptibility gene 101 protein (Homo sapiens) (UniProt Q99816); test: qHTS Validation Assay for Iinhibitors of HIV-1 Budding by Blocking the Interaction of PTAP/TSG101 (AID 485342; calls by dose curve)
Outline: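 Fluorescence polarization of 50 nM FITC-PTAP peptide bound to 10 uM Tsg101 binding domain was read after 20 min room-temperature incubation with compounds, in 10 mM HEPES pH 7.5, 0.15 M NaCl, 0.01% Tween 20.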

[7] = qHTS Validation Assay to Find Inhibitors of Chronic Active B-Cell Receptor Signaling (AID 485345; active = well fitted curve in the direction sought with a large enough effect in the main read-out, with a control signal flat, not every such curve was filed as active)
Outline: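 TMD8 ABC-DLBCL cells stably carrying doxycycline-inducible IkappaBalpha–green luciferase fusion plus unfused red luciferase; compounds 46 uM to 3 nM, 4 h at 37C with doxycycline. Corrected green/red luminescence ratio normalized to 10 uM MG-132 and basal cell wells; curves fitted.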

[8] = biological target: Beta-2 adrenergic receptor (Homo sapiens) (UniProt P07550); test: qHTS validation assay of beta-arrestin-biased ligands of beta2-adrenergic receptor (AID 485366)
Outline: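 Screening used a titration range of up to 46 microM in a beta-arrestin recruitment Tango luciferase assay. Cells in 1% FBS medium were treated 18 hr at 37 degrees C, and luminescence was normalized to %Activity.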

[9] = biological target: ATP-dependent 6-phosphofructokinase (Trypanosoma brucei brucei) (UniProt O15648); test: qHTS Validation Assay to Find Inhibitors of T. brucei phosphofructokinase (AID 485368); also: potency is read from the fitted curve at half-maximal effect
Outline: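 PFK-generated ADP was measured after 45 min at room temperature using ADP-Glo. The reaction contained 0.5 mM F6P and 0.1 mM ATP.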

[10] = Quantitative high throughput screen for delayed death inhibitors of the malarial parasite plastid, 96 hour incubation (AID 488745); also: nearly all actives have a fitted effect of over 70% in size; also: potency is read from the fitted curve at half-maximal effect
Outline: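 Readout is firefly luciferase luminescence from an integrated reporter in P. falciparum; lower signal marks inhibited growth. Cultures at 2% hematocrit and 0.1% parasitemia were treated with compound across two generations (96 h, 37 C, 5% CO2).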

Measured: Potency

ATP-dependent 6-phosphofructokinase (Trypanosoma brucei brucei), sequence (O15648 whole entry, looked up): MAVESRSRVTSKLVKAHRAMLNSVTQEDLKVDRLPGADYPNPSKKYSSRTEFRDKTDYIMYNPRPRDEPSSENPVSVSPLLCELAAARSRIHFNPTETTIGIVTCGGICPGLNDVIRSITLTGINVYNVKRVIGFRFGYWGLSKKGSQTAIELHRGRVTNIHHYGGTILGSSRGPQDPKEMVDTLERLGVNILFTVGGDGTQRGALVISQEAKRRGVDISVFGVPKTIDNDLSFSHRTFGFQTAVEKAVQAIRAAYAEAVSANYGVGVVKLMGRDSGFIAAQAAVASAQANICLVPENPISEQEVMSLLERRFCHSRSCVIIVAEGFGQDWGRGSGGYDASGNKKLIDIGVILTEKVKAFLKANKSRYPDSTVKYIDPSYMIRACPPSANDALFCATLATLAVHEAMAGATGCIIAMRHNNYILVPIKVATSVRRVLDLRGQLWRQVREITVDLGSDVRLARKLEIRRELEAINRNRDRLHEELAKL
Beta-2 adrenergic receptor (Homo sapiens), sequence (P07550 whole entry, looked up): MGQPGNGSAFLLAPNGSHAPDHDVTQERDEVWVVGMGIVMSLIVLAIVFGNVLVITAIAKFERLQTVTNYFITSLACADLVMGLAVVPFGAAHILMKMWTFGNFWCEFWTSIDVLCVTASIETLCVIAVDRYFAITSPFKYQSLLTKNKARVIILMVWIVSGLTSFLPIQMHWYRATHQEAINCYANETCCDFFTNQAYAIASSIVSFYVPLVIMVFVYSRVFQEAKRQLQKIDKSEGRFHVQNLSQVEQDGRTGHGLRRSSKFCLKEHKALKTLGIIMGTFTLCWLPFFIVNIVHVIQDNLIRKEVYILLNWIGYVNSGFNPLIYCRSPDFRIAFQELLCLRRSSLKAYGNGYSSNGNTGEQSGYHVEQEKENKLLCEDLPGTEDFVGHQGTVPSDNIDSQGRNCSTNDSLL
Tumor susceptibility gene 101 protein (Homo sapiens), sequence (Q99816 whole entry, looked up, the tested form may be a part): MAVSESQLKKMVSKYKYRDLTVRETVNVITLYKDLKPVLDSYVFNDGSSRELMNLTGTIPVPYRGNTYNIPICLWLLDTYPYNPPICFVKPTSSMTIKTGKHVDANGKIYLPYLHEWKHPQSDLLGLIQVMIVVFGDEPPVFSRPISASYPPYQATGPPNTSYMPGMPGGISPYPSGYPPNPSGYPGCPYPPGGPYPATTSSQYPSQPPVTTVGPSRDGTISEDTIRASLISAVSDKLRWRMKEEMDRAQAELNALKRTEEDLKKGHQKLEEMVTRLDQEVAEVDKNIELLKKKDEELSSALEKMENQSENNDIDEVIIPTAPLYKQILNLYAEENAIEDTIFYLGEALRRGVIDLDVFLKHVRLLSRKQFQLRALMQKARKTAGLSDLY
DNA polymerase III PolC-type (Bacillus subtilis (strain 168)), sequence (P13267 whole entry, looked up): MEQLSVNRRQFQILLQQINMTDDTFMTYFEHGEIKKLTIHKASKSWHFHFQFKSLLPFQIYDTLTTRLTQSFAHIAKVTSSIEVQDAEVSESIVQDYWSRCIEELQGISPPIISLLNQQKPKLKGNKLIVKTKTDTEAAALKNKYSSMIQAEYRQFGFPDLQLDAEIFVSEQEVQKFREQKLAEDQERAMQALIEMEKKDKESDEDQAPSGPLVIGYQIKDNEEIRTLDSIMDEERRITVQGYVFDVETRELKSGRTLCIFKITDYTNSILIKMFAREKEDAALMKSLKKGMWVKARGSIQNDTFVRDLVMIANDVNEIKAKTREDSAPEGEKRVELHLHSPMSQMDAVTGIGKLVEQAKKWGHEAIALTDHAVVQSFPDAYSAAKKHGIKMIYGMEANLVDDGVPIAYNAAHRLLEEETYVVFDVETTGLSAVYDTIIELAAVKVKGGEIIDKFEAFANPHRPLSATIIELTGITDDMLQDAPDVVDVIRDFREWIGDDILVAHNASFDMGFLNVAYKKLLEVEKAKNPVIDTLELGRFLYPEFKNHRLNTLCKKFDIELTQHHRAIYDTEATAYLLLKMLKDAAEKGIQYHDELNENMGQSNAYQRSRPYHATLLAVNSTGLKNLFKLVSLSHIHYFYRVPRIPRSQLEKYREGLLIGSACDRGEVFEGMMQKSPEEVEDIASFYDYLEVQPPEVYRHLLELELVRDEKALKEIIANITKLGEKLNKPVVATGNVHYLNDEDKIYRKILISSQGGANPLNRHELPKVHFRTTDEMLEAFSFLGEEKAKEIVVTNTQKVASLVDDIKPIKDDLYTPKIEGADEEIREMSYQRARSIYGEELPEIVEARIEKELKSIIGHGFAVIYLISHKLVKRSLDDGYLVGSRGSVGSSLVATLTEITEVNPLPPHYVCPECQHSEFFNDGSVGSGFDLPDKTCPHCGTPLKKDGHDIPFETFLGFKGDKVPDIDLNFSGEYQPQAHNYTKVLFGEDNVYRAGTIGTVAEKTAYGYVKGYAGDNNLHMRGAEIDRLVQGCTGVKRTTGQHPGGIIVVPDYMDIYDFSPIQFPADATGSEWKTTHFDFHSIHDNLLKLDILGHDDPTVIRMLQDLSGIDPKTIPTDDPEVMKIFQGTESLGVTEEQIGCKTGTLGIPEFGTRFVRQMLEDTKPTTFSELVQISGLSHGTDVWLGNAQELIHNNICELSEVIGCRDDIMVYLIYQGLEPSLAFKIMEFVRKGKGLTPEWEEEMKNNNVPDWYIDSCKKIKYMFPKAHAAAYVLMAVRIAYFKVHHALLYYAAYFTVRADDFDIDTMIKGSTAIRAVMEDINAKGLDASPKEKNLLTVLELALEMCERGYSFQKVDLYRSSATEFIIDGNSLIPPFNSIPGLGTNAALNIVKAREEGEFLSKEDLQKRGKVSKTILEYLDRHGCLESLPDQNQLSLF
Ubiquitin carboxyl-terminal hydrolase 2 (Homo sapiens), sequence (O75604 whole entry, looked up): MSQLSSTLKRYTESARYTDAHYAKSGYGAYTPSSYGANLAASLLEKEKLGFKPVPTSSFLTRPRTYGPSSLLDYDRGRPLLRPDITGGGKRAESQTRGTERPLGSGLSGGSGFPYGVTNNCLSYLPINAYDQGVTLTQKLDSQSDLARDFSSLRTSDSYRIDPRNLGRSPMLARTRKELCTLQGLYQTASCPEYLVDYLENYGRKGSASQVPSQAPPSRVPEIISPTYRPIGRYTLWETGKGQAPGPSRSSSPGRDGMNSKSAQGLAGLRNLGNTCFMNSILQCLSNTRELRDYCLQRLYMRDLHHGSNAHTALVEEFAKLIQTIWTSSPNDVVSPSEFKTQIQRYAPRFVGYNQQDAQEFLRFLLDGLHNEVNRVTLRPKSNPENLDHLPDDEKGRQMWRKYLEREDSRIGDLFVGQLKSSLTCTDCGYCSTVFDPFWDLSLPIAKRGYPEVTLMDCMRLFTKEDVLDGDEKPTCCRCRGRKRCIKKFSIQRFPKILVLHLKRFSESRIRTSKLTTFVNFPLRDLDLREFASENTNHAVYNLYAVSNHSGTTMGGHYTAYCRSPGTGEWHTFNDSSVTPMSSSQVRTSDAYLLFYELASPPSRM

CN(Cc1cnc2nc(N)nc(N)c2n1)c1ccc(C(=O)N[C@@H](CCC(=O)O)C(=O)O)cc1
active: [9] 37.9 µM
inactive: all other assays above

CCOC(=O)c1ncn2c1CN(C)C(=O)c1cc(F)ccc1-2
inactive: all assays above

Nc1ccn([C@H]2CC[C@@H](CO)O2)c(=O)n1
inactive: all assays above

NCCCCCC(=O)O
inactive: all assays above

Cc1cc(C(C)(C)C)cc(C)c1CC1=NCCN1
inactive: all assays above

CN1CCN(C2=Nc3cc(Cl)ccc3Nc3ccccc32)CC1
not listed: [10]
inactive: all other assays above

CN(C)c1nc(N(C)C)nc(N(C)C)n1
not listed: [10]
inactive: all other assays above

Cc1cc(C(C)(C)C)c(O)c(C)c1CC1=NCCN1
inactive: all assays above

O=C(c1ccc(F)cc1)C1CCN(CCn2c(=O)[nH]c3ccccc3c2=O)CC1
not listed: [9] | [10]
inactive: all other assays above

Nc1nc2c(ncn2COC(CO)CO)c(=O)[nH]1
inactive: all assays above

CS(=O)(=O)Nc1ccc([N+](=O)[O-])cc1Oc1ccccc1
not listed: [9]
inactive: all other assays above

NS(=O)(=O)c1cc2c(cc1Cl)NCNS2(=O)=O
not listed: [9]
inactive: all other assays above

NCCc1cnc[nH]1
inactive: all assays above

CCC1(C)CC(=O)NC1=O (configuration not stated)
inactive: all assays above

COc1ccc2[nH]cc(CCNC(C)=O)c2c1
not listed: [9]
inactive: all other assays above

Nc1nnc(-c2cccc(Cl)c2Cl)c(N)n1
inactive: all assays above

NC(=O)NO
inactive: all assays above

O=C(C1CCCCC1)N1CC(=O)N2CCc3ccccc3C2C1 (configuration not stated)
not listed: [9]
inactive: all other assays above

Cn1c(=O)c2c(ncn2C)n(C)c1=O
not listed: [9]
inactive: all other assays above

COc1nc(C)nc(Cl)c1NC1=NCCN1
inactive: all assays above

CN1CCC(=C2c3ccccc3CC(=O)c3sccc32)CC1
not listed: [9]
inactive: all other assays above

Cc1cnc(C(=O)NCCc2ccc(S(=O)(=O)NC(=O)NC3CCCCC3)cc2)cn1
inactive: all assays above

CCC1(c2ccccc2)C(=O)NCNC1=O
inactive: all assays above

CC(C)(Oc1ccc(C2CC2(Cl)Cl)cc1)C(=O)O (configuration not stated)
not listed: [9]
inactive: all other assays above

CC(C)C(=O)Nc1ccc([N+](=O)[O-])c(C(F)(F)F)c1
inactive: all assays above

NC(=O)OCC(COC(N)=O)c1ccccc1
inactive: all assays above

Cc1ccccc1N1C(=O)c2cc(S(N)(=O)=O)c(Cl)cc2NC1C (configuration not stated)
inactive: all assays above

NCCS(=O)(=O)O
inactive: all assays above

CC1COc2c(N3CCN(C)CC3)c(F)cc3c(=O)c(C(=O)O)cn1c23 (configuration not stated)
inactive: all assays above

Cc1cn([C@H]2C=C[C@@H](CO)O2)c(=O)[nH]c1=O
not listed: [9] | [10]
inactive: all other assays above

CC[N+](CC)(CC)CCOc1cccc(OCC[N+](CC)(CC)CC)c1OCC[N+](CC)(CC)CC
not listed: [9] | [10]
inactive: all other assays above

Clc1ccccc1C(c1ccccc1)(c1ccccc1)n1ccnc1
active: [10] 1.17 µM
not listed: [3] | [9]
inactive: all other assays above

CN1C2CCC1CC(OC(=O)C(CO)c1ccccc1)C2 (configuration not stated)
not listed: [4]
inactive: all other assays above

C[C@H]1c2cccc(O)c2C(O)=C2C(=O)[C@]3(O)C(O)=C(C(N)=O)C(=O)[C@@H](N(C)C)[C@@H]3[C@@H](O)[C@@H]21
not listed: [3] | [10]
inactive: all other assays above

CCOC(=O)C(C)(C)Oc1ccc(Cl)cc1
not listed: [9]
inactive: all other assays above

Clc1ccc(C(c2ccccc2Cl)C(Cl)Cl)cc1 (configuration not stated)
not listed: [9]
inactive: all other assays above

Clc1ccc2nsnc2c1NC1=NCCN1
not listed: [3] | [9] | [10]
inactive: all other assays above

Cc1ccc(C(=O)Nc2ccc(S(=O)(=O)O)c3cc(S(=O)(=O)O)cc(S(=O)(=O)O)c23)cc1NC(=O)c1cccc(NC(=O)Nc2cccc(C(=O)Nc3cc(C(=O)Nc4ccc(S(=O)(=O)O)c5cc(S(=O)(=O)O)cc(S(=O)(=O)O)c45)ccc3C)c2)c1
active: [4] 3.29 µM | [5] 7.52 µM | [9] 0.675 µM
not listed: [6]
inactive: all other assays above

CC(C(=O)O)c1cccc(C(=O)c2ccccc2)c1 (configuration not stated)
not listed: [9]
inactive: all other assays above

CC(COc1ccccc1)N(CCCl)Cc1ccccc1 (configuration not stated)
not listed: [9]
inactive: all other assays above
